# Data as given in PubChem BioAssay AID1347076 (National Center for Advancing Translational Sciences (NCATS), 2019).
# In all, about 400,000 compounds went through this assay and about 13,000 (3.2%) were called active. Roughly 18% stayed inconclusive and do not appear here. The sample holds actives, similar compounds and a random draw of the others, so the mix is not that of the screen. Calls come from the whole dose curve; as a rule, active = well fitted cell-killing curve with a large enough effect; inconclusive = small, poorly fitted or top-dose-only effect, or effect the other way; inactive = flat fitted curve, though single readings scatter.
# Assay: qHTS assay for MDR1-selective chemotherapeutics: Primary screen using the drug-selected MDR subline cells KB-V1; note: nearly all actives have a fitted effect of over 60% in size
# Details: KB-V1 MDR cells viability, CellTiter-Glo, 72 h; series mostly up to 46.1 µM; activity change, negative = cytotoxicity: at the top concentration
# In short: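 Following 72 h at 37 degrees C with compound, KB-V1 cell viability was read by CellTiter-Glo luminescence, medium being phenol-red-free DMEM plus 10% FBS; concentration-response parameters came from normalized, curve-fitted qHTS data.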
# % is set by controls: 0 for no effect and ±100 for the full control effect; potency is the fitted concentration of half-maximal effect.
SMILES,"activity change, negative = cytotoxicity",Potency
OCCn1c(-c2ccccc2)csc1=Nc1ccccc1,–,14.6 µM (active)
COc1ccc2c(c1)CCc1cn3ncc(C#N)c3nc1-2,–,1.3 µM (active)
COc1cccc(OCC(=O)NCCS(=O)(=O)N2CCN(c3ccccc3)CC2)c1,-0.223% (inactive),–
Cc1cccc(C(=O)N2CCc3cc(CNC(=O)Cc4ccc(F)cc4)ccc32)c1,3.15% (inactive),–
O=C(OC12CC3CC(CC(C3)C1)C2)c1ccc(NCc2cc(O)ccc2O)cc1,–,14.6 µM (active)
Cc1nn(CC(=O)NCCc2ccccc2)c(=O)c2c1sc1ccccc12,-11.2% (inactive),–
C[C@@H]1NC(=O)[C@@]2(C)[C@@H](c3ccccc3)[C@H]3COc4ccccc4[C@@H]3N2C1=O,0% (inactive),–
Cc1ccc(-n2c(C)cc(/C=N/Nc3ccc([N+](=O)[O-])cn3)c2C)c(C)c1,-22.1% (inactive),–
Cc1cc(F)ccc1NS(=O)(=O)c1ccc(-n2cccn2)cc1,-19.7% (inactive),–
Cc1cccc(NC(=O)Nc2ccc(OCc3ccccc3)cc2)n1,-0.32% (inactive),–
CCc1nc2ccc(C(=O)N(C)CCN(C)C)cn2c1N(CC)CCOC,-5.15% (inactive),–
CC1(C(=O)NS(=O)(=O)c2ccc(Cl)cc2)CCN1C(=O)CC1CCCC1 (centres undefined),5.47% (inactive),–
CCOC(=O)C1CCN(C(=O)c2ccc3c(=O)n4nc(Nc5ccccc5CC)sc4nc3c2)CC1,-15.5% (inactive),–
O=C(NCc1ccccc1)C(=O)NCC(c1ccco1)S(=O)(=O)c1ccc(Cl)cc1 (centres undefined),-23.4% (inactive),–
C[C@@H]1CN([C@H](C)CO)C(=O)CCCn2cc(nn2)CO[C@H]1CN(C)S(=O)(=O)c1ccc(Oc2ccccc2)nc1,-17.3% (inactive),–
CCN(c1ccccc1)S(=O)(=O)c1ccc(C(=O)Nc2ccccc2OC)cc1,-9.91% (inactive),–
COC(=O)c1ccc(Cn2c(SCC(=O)N(C)c3ccccc3)nc3ccccc32)cc1,4.47% (inactive),–
CCCC(=O)N1CCC1(C)C(=O)NS(=O)(=O)c1ccc(Cl)cc1 (centres undefined),3.14% (inactive),–
C=CCn1c(SCC(=O)c2ccc(Br)cc2)nnc1C(C)NC(=O)Cc1ccc(OC)cc1 (centres undefined),0.852% (inactive),–
CC(=O)c1sc(N2C(=O)c3oc4ccccc4c(=O)c3C2c2ccc(C)cc2)nc1C (centres undefined),25% (inactive),–
COc1ccc(Cl)cc1NC(=O)CCS(=O)(=O)c1ccc(Br)cc1,-12.7% (inactive),–
COC(=O)C(Cc1c[nH]c2ccccc12)NC(=O)CCNC(=O)c1ccco1 (centres undefined),27.7% (inactive),–
CC(C)c1cc(C(=O)N(C)C2CCCN(Cc3ccccc3F)C2)n(C)n1 (centres undefined),-13.9% (inactive),–
Cc1ccc(C(=O)N2c3ncnn3C3(CCCCC3)[C@@H]3CCCC[C@@H]32)cc1,-14.7% (inactive),–

SMILES,"activity change, negative = cytotoxicity",Potency
Cc1ccc(NC(=O)c2oc3ccccc3c2C)c([N+](=O)[O-])c1,-19.5% (inactive),–
COc1cccc2c1C(=O)c1c(O)c3c(c(O)c1C2=O)CC(O)(C(C)=NNC(=O)c1ccc(Cl)c(Cl)c1)CC3OC1CC(N)C(O)C(C)O1 (centres undefined),–,23.1 µM (active)
Cc1ccc(S(=O)(=O)N2CCN(C(=O)COC(=O)c3c(C)noc3C)CC2)c(C)c1,-4.54% (inactive),–
Cn1c(NCc2cccnc2)nc2cc(-c3ccc(F)cc3)sc2c1=O,-1.46% (inactive),–
Cc1ccc(-c2cc(-c3coc4ccccc4c3=O)c3c(n2)-c2cc(Cl)ccc2OC3)cc1,23.8% (inactive),–
OC[C@H]1O[C@@H](c2nc(-c3nc(-c4ccc(F)cc4)no3)cs2)[C@H](O)[C@@H](O)[C@H]1O,-0.61% (inactive),–
COCCNC(=O)CSc1nc(N)c(NC(=O)c2ccco2)c(=O)[nH]1,-3.82% (inactive),–
CC(C)CCC(=O)Nc1cc(S(=O)(=O)N2CCOCC2)ccc1N1CCCC1,-19.5% (inactive),–
Cc1[nH]c2ccc(C(=O)N3CCN(C)CC3)cc2c1C,0.208% (inactive),–
COc1ccc(NC(=O)C2(C)Cc3c(-c4cccc(NC(C)=O)c4)ccnc3O2)cc1 (centres undefined),0% (inactive),–
CN(Cc1ccccc1)C(=O)c1cn(C)c2ccc(S(=O)(=O)N3CCCCC3)cc2c1=O,17.2% (inactive),–
COc1cccc(-c2cnc3c(NC(C)=O)cc(-c4cc(F)ccc4OC)cn23)c1,–,7.31 µM (active)
COc1ccc(C(=O)Oc2cc(/C=N/NS(=O)(=O)c3ccc(C)cc3)ccc2OC)cc1,–,14.6 µM (active)
CCCS(=O)(=O)NC(=O)C1(C)CCCN(C(=O)c2cccs2)C1 (centres undefined),1.76% (inactive),–
Nc1cc(N2CCCCCC2)c2nonc2c1[N+](=O)[O-],–,8.2 µM (active)
CC(NS(=O)(=O)c1ccc(Br)cc1)C(=O)NCC1CCCO1 (centres undefined),22.2% (inactive),–
Cc1ccccc1NC(=O)c1ccc(COc2ccc3c(C)cc(=O)oc3c2)cc1,-1.61% (inactive),–
Cc1cc(=O)oc2cc(OCC(=O)Nc3nnc(C4CC4)s3)ccc12,10.4% (inactive),–
COc1ccc2oc(-c3ccc(C)c(NC(=O)c4sc5ccccc5c4Cl)c3)nc2c1,11.6% (inactive),–
O=C(O)C1CCCN1c1nc(Cl)ccc1[N+](=O)[O-] (centres undefined),21.7% (inactive),–
O=C(COc1cc(Cl)c(Cl)cc1Cl)NC(=O)NC1CCCC1,-5.05% (inactive),–
CCN(c1ccc2c(c1)OCO2)S(=O)(=O)c1cc(Br)cc2c1N(C(=O)C1CC1)CC2,–,5.17 µM (active)
O=C(CN1CCOCC1)N1CCCc2c1c(=O)oc1ccc(OCc3ccccc3)cc21,–,18.4 µM (active)
COc1ccc(NC(=O)CN2C(=O)CSc3ccc(S(=O)(=O)N4CCC(C)CC4)cc32)cc1,-1.13% (inactive),–

SMILES,"activity change, negative = cytotoxicity",Potency
Cc1ccccc1S(=O)(=O)N1[C@@H](c2cccc(Cl)c2)C(C(=O)OC(C)(C)C)=CC[C@H]1c1ccc(Cl)cc1,0% (inactive),–
O=C(c1ccc(S(=O)(=O)NCc2ccco2)cc1)N1CCN(c2ccccc2)CC1,-12.4% (inactive),–
COc1cccc(C(=O)NC(=O)Nc2ccc(-c3cc(C(F)(F)F)nn3-c3ccccc3)cc2)c1,9.8% (inactive),–
Nc1nc2c(Br)ccc(Br)c2cc1C(=O)NCCc1ccccc1,-7.75% (inactive),–
O=C(C(=O)N1CCC(c2ccccc2)CC1)c1ccccc1,-16.7% (inactive),–
CCOc1ccc(S(=O)(=O)N2CCN=C2Cc2ccccc2)cc1C,-1.27% (inactive),–
COC(=O)c1cc(NC(=O)c2ccco2)ccc1N1CCOCC1,-2.65% (inactive),–
Oc1c(CN2CCN(c3ccc(F)cc3)CC2)cc(Cl)c2cccnc12,–,5.17 µM (active)
CCc1ccc(NC(=O)CSc2nc3ccccc3c(=O)n2CCN2CCOCC2)cc1,–,8.2 µM (active)
CCC(C)N1C(=O)S/C(=C/c2ccc(Sc3nc4ccccc4[nH]3)o2)C1=O (centres undefined),–,5.17 µM (active)
COC(=O)c1ccc(NC(=O)c2cc(Cl)ccc2OC)cc1,19.9% (inactive),–
CN(C)c1ccc(NC(=O)CSc2nc(-c3ccco3)cc(C(F)(F)F)n2)cc1,-4.3% (inactive),–
c1ccc(-c2nc(NCc3ccco3)c3ccccc3n2)cc1,–,23.1 µM (active)
CCC1=Nc2cc(C(=O)NCCN3CCCC3)ccc2Sc2ccc(C)cc21,3.17% (inactive),–
CCOC(=O)C1CCCN(C(=O)C2CCN(S(=O)(=O)c3ccc(Cl)c(C(F)(F)F)c3)CC2)C1 (centres undefined),–,20.6 µM (active)
CCCCCNC(=O)C(c1ccc(OC)cc1)n1c(=O)c(-c2ccccc2)nc2ccccc21 (centres undefined),-20.4% (inactive),–
CCOC(=O)c1c(C)[nH]c(C)c1C(=O)COC(=O)/C=C/c1cccc([N+](=O)[O-])c1,7.85% (inactive),–
CC1(C(=O)O)CCN1C(=O)/C=C/c1ccccc1 (centres undefined),3.25% (inactive),–
CCc1ccc(C2CC(=O)c3c([nH]c(C(=O)OCc4ccc(C)cc4)c3C)C2)cc1 (centres undefined),-2.58% (inactive),–
Cc1ccc(CNC(=O)CSc2c3c(nc4cc(Cl)ccc24)CCCC3)cc1,6.96% (inactive),–
Cc1ccnc(SC2CC(=O)N(c3ccccc3)C2=O)n1 (centres undefined),18.5% (inactive),–
CC1=C(C(=O)Nc2ccccc2)C(c2cccs2)C(C#N)=C(SCC#N)N1 (centres undefined),-9.02% (inactive),–
N=C1C(c2nc3ccccc3s2)=C(O)CN1NC(=O)c1ccc([N+](=O)[O-])cc1,–,18.4 µM (active)
CCN(Cc1ccncc1)C(=S)Nc1ccccc1C,12.6% (inactive),–

SMILES,"activity change, negative = cytotoxicity",Potency
COc1ccc(OC)c(NC(=O)C2CCCN2S(=O)(=O)c2ccc3c(c2)CC(C)N3C(C)=O)c1 (centres undefined),-6.15% (inactive),–
Cc1ccc(NC(=O)Nc2cccnc2)cc1,-4.27% (inactive),–
CC1(C)OC(=O)C2=C(CC(c3ccccc3)OC2CCc2ccccc2)O1 (centres undefined),-13.9% (inactive),–
CCN(CC(=O)Nc1ccc(OC)cc1)C(=O)c1ccc(Cl)c(S(=O)(=O)N2CCCC2)c1,18.1% (inactive),–
Cc1c(C)c(C)c2[nH]c(=S)[nH]c2c1C,–,3.66 µM (active)
COc1cccc(NCCC(=O)c2cccc([N+](=O)[O-])c2)c1,0% (inactive),–
Cc1cccc(S(=O)(=O)N(C)C[C@H]2OCc3cnnn3CCCC(=O)N([C@@H](C)CO)C[C@H]2C)c1,6.43% (inactive),–
CNC(=S)N/N=C/c1ccc(OCc2ccccc2)c(Br)c1,-3.98% (inactive),–
COc1ccc(CNC(=O)c2ccc(-c3cccnc3)c3ccoc23)cc1OC,–,18.4 µM (active)
Cc1ccc(S(=O)(=O)/N=C2\C=C(NS(=O)(=O)c3ccc(C)cc3)C(=O)c3ccccc32)cc1,-17% (inactive),–
CCOC(=O)c1ccc(NC(=O)Cc2cccs2)cc1,-14.2% (inactive),–
Cc1ccccc1Cn1nc(C)c(NC(=O)c2cc(-c3ccc(F)cc3)on2)c1C,-2.23% (inactive),–
CN(C)c1nc(N)nc(CSc2nnnn2-c2cccc3ccccc23)n1,–,6.51 µM (active)
COc1ccc(S(=O)(=O)N/N=C\c2ccc(OC)c(COc3ccc(C)cc3[N+](=O)[O-])c2)cc1,-2.85% (inactive),–
O=c1c2ccccc2n(Cc2cccc(Cl)c2)c(=O)n1Cc1ccccc1,0% (inactive),–
CC(=O)Nc1nonc1-c1nc2ccccc2n1Cc1ccccn1,-6.93% (inactive),–
O=C(CCSc1ccccc1)N1CCN(c2ccccc2F)CC1,-18.4% (inactive),–
COc1cc(NC(=O)C2CC(c3ccccc3O)=NO2)c(OC)cc1Cl (centres undefined),0.517% (inactive),–
Cc1cccc(C=CC(=O)c2ccc(Cl)cc2)c1,-4.15% (inactive),–
COCCNc1ncnc2c1ncn2[C@H]1CN(Cc2ccc(OC)cc2)C[C@@H](CO)O1,3.06% (inactive),–
Cc1nc2ccccc2nc1CC(O)(c1ccccc1)c1ccccc1,-13.9% (inactive),–
CCN(c1ncnc2c1cnn2-c1ccc(C)cc1)C1CCCCC1,1.03% (inactive),–
